Results as given in the supplement of paper PMC10849652.
About 8,800 targets were measured; listed, in parts, are those with a hit and a random draw of the rest. About 0.5% of all pairs of compound and target were hits. Unmarked numbers belong to inactive results.

Key:
Assay in all cases: log2 fold change, soluble protein after heating vs DMSO (PISA); higher = thermal stabilisation; K562 lysate, 10 uM; active = over 0.2 and 3.5 SD of the protein, either way, in both replicates (recomputed)
alvocidib = compound: CN1CC[C@H](c2c(O)cc(O)c3c(=O)cc(-c4ccccc4Cl)oc23)[C@H](O)C1 [alvocidib]
How it was run: (§1)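 Following dounce homogenisation of K562 pellets in PBS pH 7.4 with 1 mM MgCl2, crude extract at 1 mg/mL protein was incubated for 30 min with 10 μM compound. Aliquots were then heated for 3 min over 48°C-58°C and pooled, NP-40 was added to 0.5% at 4°C, and soluble protein was recovered as the supernatant at 21,000xg for 90 min. Channel-sum-equalised TMTpro 16plex LC-MS/MS quantified this protein. Each value, from duplicates, is a log-two fold change in thermal stability relative to solvent controls.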

Tubastatin A = compound: CN1CCc2c(c3ccccc3n2Cc2ccc(C(=O)NO)cc2)C1 [Tubastatin A]
How it was run: as §1

[1] = compound: CNC(=O)C1=CC=CC=C1NC2=NC(=NC=C2Cl)NC3=C(C=C(C=C3)N4CCOCC4)OC
How it was run: as §1

defactinib = compound: CNC(=O)c1ccc(Nc2ncc(C(F)(F)F)c(NCc3nccnc3N(C)S(C)(=O)=O)n2)cc1 [defactinib]
How it was run: as §1

[2] = compound: CNc1nc(-c2ccc3c(N)n[nH]c3c2)cc(N2C[C@@H](C(=O)NC3CCCCC3)CC[C@H]2C)n1
How it was run: as §1

encorafenib = compound: COC(=O)N[C@@H](C)CNc1nccc(-c2cn(C(C)C)nc2-c2cc(Cl)cc(NS(C)(=O)=O)c2F)n1 [encorafenib]
How it was run: as §1

[3] = compound: COC(=O)[C@H](CCSC)NC(=O)C1=C(C=C(C=C1)NC[C@H](CS)N)C2=CC=CC=C2
How it was run: as §1

alisertib = compound: COc1cc(Nc2ncc3c(n2)-c2ccc(Cl)cc2C(c2c(F)cccc2OC)=NC3)ccc1C(=O)O [alisertib]
How it was run: as §1

[4] = compound: COc1cc2nc(-c3cc(F)ccc3O)nc(N[C@@H]3CNC[C@H]3C(C)(C)O)c2cc1OC
How it was run: as §1

gefitinib = compound: COc1cc2ncnc(Nc3ccc(F)c(Cl)c3)c2cc1OCCCN1CCOCC1 [gefitinib]
How it was run: as §1

lapatinib = compound: CS(=O)(=O)CCNCc1ccc(-c2ccc3ncnc(Nc4ccc(OCc5cccc(F)c5)c(Cl)c4)c3c2)o1 [lapatinib]
How it was run: as §1

pictilisib = compound: CS(=O)(=O)N1CCN(Cc2cc3nc(-c4cccc5[nH]ncc45)nc(N4CCOCC4)c3s2)CC1 [pictilisib]
How it was run: as §1

crizotinib = compound: C[C@@H](Oc1cc(-c2cnn(C3CCNCC3)c2)cnc1N)c1c(Cl)ccc(F)c1Cl [crizotinib]
How it was run: as §1

[5] = compound: C[C@H](C1=CC=C(C=C1)C(=O)NC2=C3C=CNC3=NC=C2)N
How it was run: as §1

duvelisib = compound: C[C@H](Nc1ncnc2nc[nH]c12)c1cc2cccc(Cl)c2c(=O)n1-c1ccccc1 [duvelisib]
How it was run: as §1

gandotinib = compound: Cc1cc(Nc2cc(CN3CCOCC3)c3nc(C)c(Cc4ccc(Cl)cc4F)n3n2)n[nH]1 [gandotinib]
How it was run: as §1

tozasertib = compound: Cc1cc(Nc2cc(N3CCN(C)CC3)nc(Sc3ccc(NC(=O)C4CC4)cc3)n2)n[nH]1 [tozasertib]
How it was run: as §1

doramapimod = compound: Cc1ccc(-n2nc(C(C)(C)C)cc2NC(=O)Nc2ccc(OCCN3CCOCC3)c3ccccc23)cc1 [doramapimod]
How it was run: as §1

bafetinib = compound: Cc1ccc(NC(=O)c2ccc(CN3CC[C@H](N(C)C)C3)c(C(F)(F)F)c2)cc1Nc1nccc(-c2cncnc2)n1 [bafetinib]
How it was run: as §1

[6] = compound: Cc1cccc(CC(=O)N2CCc3c2ccc(-c2cn(C)c4ncnc(N)c24)c3F)n1
How it was run: as §1

UniProt Q99496, sequence (Q99496 whole entry, looked up): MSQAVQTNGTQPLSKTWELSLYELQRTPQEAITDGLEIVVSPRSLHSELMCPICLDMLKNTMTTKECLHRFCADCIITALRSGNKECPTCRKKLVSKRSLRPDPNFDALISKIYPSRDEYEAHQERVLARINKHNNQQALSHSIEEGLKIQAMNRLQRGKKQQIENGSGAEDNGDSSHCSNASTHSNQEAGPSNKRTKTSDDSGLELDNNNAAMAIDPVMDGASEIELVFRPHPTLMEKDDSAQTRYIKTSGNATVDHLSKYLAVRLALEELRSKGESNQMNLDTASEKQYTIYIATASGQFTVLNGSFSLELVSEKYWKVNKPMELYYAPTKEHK
UniProt Q99442, sequence (Q99442 whole entry, looked up): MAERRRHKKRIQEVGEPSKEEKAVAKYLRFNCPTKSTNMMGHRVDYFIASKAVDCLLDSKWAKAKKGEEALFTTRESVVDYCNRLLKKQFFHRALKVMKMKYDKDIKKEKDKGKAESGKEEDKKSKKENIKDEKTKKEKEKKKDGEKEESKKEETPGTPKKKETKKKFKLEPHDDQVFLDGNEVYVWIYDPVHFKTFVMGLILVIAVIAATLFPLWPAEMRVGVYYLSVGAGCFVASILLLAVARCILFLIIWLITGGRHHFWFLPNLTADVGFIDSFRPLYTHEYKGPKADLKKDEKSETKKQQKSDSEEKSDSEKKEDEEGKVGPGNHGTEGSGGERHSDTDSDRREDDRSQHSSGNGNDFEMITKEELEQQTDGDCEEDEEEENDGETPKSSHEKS
UniProt Q00765, sequence (Q00765 whole entry, looked up): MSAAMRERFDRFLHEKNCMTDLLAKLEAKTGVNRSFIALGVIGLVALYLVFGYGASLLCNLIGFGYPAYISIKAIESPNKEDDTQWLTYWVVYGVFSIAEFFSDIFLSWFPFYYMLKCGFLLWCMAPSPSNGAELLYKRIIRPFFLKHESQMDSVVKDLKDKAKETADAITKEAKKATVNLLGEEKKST
UniProt Q8WZA2, sequence (Q8WZA2 whole entry, looked up): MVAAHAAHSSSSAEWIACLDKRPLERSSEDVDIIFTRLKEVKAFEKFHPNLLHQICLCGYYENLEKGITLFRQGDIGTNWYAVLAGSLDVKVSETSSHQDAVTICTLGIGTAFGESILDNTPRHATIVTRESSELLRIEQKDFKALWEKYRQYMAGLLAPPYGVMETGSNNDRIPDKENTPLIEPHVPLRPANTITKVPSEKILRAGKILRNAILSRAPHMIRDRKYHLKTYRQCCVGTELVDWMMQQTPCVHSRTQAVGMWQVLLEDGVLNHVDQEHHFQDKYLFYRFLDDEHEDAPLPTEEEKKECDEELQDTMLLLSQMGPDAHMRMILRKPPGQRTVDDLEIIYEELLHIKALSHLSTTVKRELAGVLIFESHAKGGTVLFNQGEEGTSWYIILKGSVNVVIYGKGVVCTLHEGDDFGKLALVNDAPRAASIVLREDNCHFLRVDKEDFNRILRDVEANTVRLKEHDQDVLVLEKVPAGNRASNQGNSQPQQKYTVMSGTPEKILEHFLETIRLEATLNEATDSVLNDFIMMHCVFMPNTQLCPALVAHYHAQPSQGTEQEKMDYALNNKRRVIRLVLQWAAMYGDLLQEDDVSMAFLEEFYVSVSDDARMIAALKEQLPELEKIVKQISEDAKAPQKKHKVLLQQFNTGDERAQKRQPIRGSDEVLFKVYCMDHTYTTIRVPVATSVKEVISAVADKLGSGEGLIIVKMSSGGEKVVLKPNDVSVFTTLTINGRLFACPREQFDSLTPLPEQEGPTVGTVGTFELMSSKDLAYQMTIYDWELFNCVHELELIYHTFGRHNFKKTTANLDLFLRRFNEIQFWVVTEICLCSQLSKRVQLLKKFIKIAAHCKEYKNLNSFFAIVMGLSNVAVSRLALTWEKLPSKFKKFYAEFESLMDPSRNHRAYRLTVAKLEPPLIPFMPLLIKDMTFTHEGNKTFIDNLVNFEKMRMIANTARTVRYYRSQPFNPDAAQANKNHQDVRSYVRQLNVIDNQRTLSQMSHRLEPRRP
UniProt Q9H0R6, sequence (Q9H0R6 whole entry, looked up): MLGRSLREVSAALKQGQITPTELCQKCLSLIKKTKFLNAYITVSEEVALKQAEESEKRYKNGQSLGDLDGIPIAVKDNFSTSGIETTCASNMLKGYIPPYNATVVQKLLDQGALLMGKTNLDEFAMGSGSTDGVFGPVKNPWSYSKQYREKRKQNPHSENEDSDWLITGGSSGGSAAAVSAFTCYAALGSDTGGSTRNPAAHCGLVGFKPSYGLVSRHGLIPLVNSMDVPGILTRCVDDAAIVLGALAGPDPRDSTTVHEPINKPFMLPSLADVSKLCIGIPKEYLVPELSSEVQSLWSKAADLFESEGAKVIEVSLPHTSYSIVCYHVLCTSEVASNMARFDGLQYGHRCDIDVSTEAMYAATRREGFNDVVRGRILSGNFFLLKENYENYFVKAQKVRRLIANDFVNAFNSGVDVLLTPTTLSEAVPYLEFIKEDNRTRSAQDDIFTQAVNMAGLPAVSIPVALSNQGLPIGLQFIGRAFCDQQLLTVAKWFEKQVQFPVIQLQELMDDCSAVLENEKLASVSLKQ
UniProt Q6NUQ1, sequence (Q6NUQ1 whole entry, looked up): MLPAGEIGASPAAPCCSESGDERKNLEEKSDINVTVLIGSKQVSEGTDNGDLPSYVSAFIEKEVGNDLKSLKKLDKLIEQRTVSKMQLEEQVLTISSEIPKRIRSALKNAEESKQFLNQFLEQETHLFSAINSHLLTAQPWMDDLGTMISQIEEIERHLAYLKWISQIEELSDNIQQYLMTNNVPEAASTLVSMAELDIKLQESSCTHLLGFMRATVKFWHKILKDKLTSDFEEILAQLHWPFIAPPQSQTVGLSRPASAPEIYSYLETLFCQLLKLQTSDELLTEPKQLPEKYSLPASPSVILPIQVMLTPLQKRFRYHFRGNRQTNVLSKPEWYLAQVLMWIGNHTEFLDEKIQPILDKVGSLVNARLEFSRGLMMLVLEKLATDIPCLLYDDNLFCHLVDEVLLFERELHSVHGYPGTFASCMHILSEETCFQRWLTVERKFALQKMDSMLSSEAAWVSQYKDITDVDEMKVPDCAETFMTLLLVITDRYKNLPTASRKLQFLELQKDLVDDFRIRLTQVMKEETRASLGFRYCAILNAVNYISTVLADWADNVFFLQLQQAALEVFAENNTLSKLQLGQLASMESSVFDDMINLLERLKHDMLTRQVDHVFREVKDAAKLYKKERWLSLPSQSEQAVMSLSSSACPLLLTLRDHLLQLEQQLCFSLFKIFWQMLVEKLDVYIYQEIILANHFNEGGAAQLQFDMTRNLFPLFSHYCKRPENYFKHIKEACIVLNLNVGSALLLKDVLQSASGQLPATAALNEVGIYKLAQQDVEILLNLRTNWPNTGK
UniProt Q8TC12, sequence (Q8TC12 whole entry, looked up): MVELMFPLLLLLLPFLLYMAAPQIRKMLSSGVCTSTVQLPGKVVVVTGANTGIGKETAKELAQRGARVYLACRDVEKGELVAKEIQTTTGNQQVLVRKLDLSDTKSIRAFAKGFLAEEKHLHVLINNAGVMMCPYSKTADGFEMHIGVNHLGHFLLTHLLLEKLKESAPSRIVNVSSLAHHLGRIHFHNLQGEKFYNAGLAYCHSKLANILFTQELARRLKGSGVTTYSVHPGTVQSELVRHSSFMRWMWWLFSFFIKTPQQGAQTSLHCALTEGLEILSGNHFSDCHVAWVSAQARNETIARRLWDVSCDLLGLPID
UniProt P78406, sequence (P78406 whole entry, looked up): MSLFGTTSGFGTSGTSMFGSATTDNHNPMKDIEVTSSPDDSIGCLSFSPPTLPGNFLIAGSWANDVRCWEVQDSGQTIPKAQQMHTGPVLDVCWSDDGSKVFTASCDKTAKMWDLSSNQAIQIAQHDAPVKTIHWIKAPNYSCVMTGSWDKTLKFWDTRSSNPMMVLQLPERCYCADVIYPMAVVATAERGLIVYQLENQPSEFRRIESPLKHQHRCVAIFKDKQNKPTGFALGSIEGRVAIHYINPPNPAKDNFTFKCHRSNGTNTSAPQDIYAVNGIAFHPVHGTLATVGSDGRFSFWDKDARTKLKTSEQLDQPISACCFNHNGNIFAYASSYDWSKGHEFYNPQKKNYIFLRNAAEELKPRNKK
UniProt P11233, sequence (P11233 whole entry, looked up): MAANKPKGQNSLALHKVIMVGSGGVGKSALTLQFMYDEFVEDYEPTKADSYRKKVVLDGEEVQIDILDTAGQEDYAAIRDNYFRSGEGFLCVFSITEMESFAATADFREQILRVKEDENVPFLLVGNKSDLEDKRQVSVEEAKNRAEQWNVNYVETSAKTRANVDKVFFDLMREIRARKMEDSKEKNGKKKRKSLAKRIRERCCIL
UniProt Q14644, sequence (Q14644 whole entry, looked up): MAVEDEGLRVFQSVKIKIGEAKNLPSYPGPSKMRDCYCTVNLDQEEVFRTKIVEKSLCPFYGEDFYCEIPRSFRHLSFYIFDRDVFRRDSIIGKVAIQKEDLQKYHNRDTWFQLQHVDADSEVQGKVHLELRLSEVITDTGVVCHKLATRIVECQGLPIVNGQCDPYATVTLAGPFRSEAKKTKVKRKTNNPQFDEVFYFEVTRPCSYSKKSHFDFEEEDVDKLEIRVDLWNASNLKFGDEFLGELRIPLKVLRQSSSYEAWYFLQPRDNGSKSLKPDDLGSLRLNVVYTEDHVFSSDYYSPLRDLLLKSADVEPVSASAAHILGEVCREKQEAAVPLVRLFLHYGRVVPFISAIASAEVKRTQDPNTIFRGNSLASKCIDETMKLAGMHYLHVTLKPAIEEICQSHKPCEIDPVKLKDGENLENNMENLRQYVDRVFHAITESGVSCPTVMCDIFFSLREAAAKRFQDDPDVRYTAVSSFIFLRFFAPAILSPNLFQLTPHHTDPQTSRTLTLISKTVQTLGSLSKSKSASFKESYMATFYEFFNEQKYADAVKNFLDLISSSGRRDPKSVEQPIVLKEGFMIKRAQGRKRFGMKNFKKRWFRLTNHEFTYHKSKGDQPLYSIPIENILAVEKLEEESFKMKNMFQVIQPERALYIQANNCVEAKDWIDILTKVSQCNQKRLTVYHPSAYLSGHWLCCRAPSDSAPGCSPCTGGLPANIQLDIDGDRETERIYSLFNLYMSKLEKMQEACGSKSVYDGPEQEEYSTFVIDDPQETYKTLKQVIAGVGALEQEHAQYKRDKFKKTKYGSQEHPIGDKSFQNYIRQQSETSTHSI

Target	log2 fold change (alvocidib)	log2 fold change (Tubastatin A)	log2 fold change [1]	log2 fold change (defactinib)	log2 fold change [2]	log2 fold change (encorafenib)	log2 fold change [3]	log2 fold change (alisertib)	log2 fold change [4]	log2 fold change (gefitinib)	log2 fold change (lapatinib)	log2 fold change (pictilisib)	log2 fold change (crizotinib)	log2 fold change [5]	log2 fold change (duvelisib)	log2 fold change (gandotinib)	log2 fold change (tozasertib)	log2 fold change (doramapimod)	log2 fold change (bafetinib)	log2 fold change [6]
REEP5 (UniProt Q00765)	-0.054	-0.004	-0.056	0.04	0.035	0.001	0.263 (active)	-0.009	0.001	-0.092	-0.001	-0.026	0.024	-0.11	0.01	0.061	-0.052	-0.03	-0.027	0.055
RCAN1 (UniProt P53805)	-0.003	-0.118	0.052	0.006	0.079	0.065	0.035	-0.02	0.019	-0.038	-0.017	-0.048	-0.127	-0.088	-0.012	0.041	0.017	-0.039	0.123	-0.03
QRSL1 (UniProt Q9H0R6)	-0.028	-0.021	-0.012	-0.068	-0.051	-0.015	-0.005	0.014	0.014	-0.045	0.038	0.044	0.031	0.105	0.044	-0.04	0.044	0.003	-0.227	-0.022
RAB8B (UniProt Q92930)	0.037	0.034	-0.011	-0.016	-0.026	-0.002	-0.045	0.016	0.015	0.115	0.065	-0.018	0.034	0.037	0.098	-0.289 (active)	0.003	-0.013	0.088	-0.079
RPL28 (UniProt P46779)	0.03	0.006	-0.009	-0.018	0.036	0.012	-0.014	0.011	-0.005	-0.058	0.01	0.047	0.043	0.234	0.018	-0.098	-0.018	-0.046	0.056	-0.059
RPS9 (UniProt P46781)	0.053	0.006	-0.036	-0.064	0.006	-0.022	0.065	0.004	-0.003	-0.033	-0.012	0.009	0.061	0.244 (active)	0.006	-0.087	0.016	-0.023	0.034	-0.07
RDH11 (UniProt Q8TC12)	-0.071	0.031	0.011	0	0.1	0.092	0.149	-0.009	0.082	-0.019	-0.035		-0.034	-0.11	-0.011	0.298 (active)	0.009	0.041		0.328 (active)
S100A6 (UniProt P06703)	0.084	-0.044	0.018	-0.017	-0.126	-0.173	0.023		-0.038		0.069		0.119	0.088	0	0.207	-0.038	-0.017		-0.119
RALA (UniProt P11233)	-0.164	0.044	0.016	-0.057	0.056	0.03	-0.102	0.009	0.01	0.023	-0.017	-0.022	0.012	-0.3 (active)	0	0.158	-0.009	0.014	0.029	0.217 (active)
RNF2 (UniProt Q99496)	0.359	-0.008	0.067	0.034	0.018	0.054	-0.076	-0.125		-0.038			0.087	0.484 (active)	0.031	-0.299	0.021	-0.032		-0.442 (active)
SEC62 (UniProt Q99442)	0.046	0.07	0.019	0.02	0.045	-0.012	-0.084	-0.003	-0.028	0.004	0.028	-0.029	0.011	0.231	0	-0.07	-0.024	0.002	0.029	-0.072
RHOU (UniProt Q7L0Q8)	0.007	0.005	-0.036	-0.073	-0.17	-0.088	0.164	-0.014	0.024	-0.017	-0.05		-0.002	-0.323 (active)	0.024	-0.031	0.113	0.038		0.056
RASA3 (UniProt Q14644)	-0.089	-0.246	0	0.052	-0.118	-0.005	0.082	-0.006	0.032	-0.043	0.08	-0.044	-0.061	-0.049	0.103	-0.026	-0.017	-0.005	-0.198	0.005
RTTN (UniProt Q86VV8)	0.088	-0.242	0.082	0.401	0.018	0.069	-0.085	-0.002	-0.301	0.049	0.306	-0.034		-0.053	0.067	-0.289	-0.07		-0.032	0.203
RAE1 (UniProt P78406)	-0.038	-0.072	0.039	-0.004	-0.044	0.038	0.345 (active)	-0.015	-0.002	0.033	0.055	0.003	0.05	-0.158	-0.063	0.031	-0.071	-0.032	0.235	0.111
RAPGEF4 (UniProt Q8WZA2)	-0.367	0.156	0.061	-0.023	0.433	0.018	0.147		0.196		-0.061	0.047	-0.24	-0.804 (active)	0.104	0.38	-0.088	-0.041	-0.212	0.543
RINT1 (UniProt Q6NUQ1)	0.041	-0.083	0.011	0.047	-0.072	0.01	-0.017	-0.086	0.065	0.035	-0.069	-0.065	-0.06	-0.058	0.046	-0.039	0.025	0.069	-0.058	0.132
